Source: PubChem BioAssay
The source made the active and inactive calls.

Tests used:
[1] = binders of probe aFSTL3 on microarray, primary screen, stem cell growth factor project, biochemical, small-molecule microarray, fluorescence 635/667 (AID 1064); settings: higher = more signal;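 further: measures binding of the biotinylated anti-FSTL3 antibody to printed compounds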
[2] = binders from COS7 lysate, DM2A8 probe, primary screen, torsin A project, cell lysate, small-molecule microarray, fluorescence 635/667 (AID 1065); settings: higher = more signal, COS7 lysate expressing mutant human TOR1A
[3] = binders of probe aFGF2 on microarray, primary screen, stem cell growth factor project, biochemical, small-molecule microarray, fluorescence 635/667 (AID 1067); settings: higher = more signal;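 further: measures binding of biotinylated aFGF2 protein to printed compounds on slides; z-score merges feature fluorescence and signal-to-noise across triplicate slides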
[4] = binders of probe aFGF10 on microarray, primary screen, stem cell growth factor project, biochemical, small-molecule microarray, fluorescence 635/667 (AID 1071); settings: higher = more signal;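 further: score merges 667 nm spot intensity and signal to noise from triplicate slides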
[5] = molecular target: Neurogenic locus notch homolog protein 2 (Homo sapiens) (UniProt Q04721); assay: Notch2 binders on small-molecule microarrays, primary screen, biochemical, small-molecule microarray, 635 nm fluorescence, stem cell growth factors (AID 1073); settings: Notch2 binding, higher = more signal
Neurogenic locus notch homolog protein 2 (Homo sapiens), sequence (Q04721 whole entry, looked up, canonical isoform): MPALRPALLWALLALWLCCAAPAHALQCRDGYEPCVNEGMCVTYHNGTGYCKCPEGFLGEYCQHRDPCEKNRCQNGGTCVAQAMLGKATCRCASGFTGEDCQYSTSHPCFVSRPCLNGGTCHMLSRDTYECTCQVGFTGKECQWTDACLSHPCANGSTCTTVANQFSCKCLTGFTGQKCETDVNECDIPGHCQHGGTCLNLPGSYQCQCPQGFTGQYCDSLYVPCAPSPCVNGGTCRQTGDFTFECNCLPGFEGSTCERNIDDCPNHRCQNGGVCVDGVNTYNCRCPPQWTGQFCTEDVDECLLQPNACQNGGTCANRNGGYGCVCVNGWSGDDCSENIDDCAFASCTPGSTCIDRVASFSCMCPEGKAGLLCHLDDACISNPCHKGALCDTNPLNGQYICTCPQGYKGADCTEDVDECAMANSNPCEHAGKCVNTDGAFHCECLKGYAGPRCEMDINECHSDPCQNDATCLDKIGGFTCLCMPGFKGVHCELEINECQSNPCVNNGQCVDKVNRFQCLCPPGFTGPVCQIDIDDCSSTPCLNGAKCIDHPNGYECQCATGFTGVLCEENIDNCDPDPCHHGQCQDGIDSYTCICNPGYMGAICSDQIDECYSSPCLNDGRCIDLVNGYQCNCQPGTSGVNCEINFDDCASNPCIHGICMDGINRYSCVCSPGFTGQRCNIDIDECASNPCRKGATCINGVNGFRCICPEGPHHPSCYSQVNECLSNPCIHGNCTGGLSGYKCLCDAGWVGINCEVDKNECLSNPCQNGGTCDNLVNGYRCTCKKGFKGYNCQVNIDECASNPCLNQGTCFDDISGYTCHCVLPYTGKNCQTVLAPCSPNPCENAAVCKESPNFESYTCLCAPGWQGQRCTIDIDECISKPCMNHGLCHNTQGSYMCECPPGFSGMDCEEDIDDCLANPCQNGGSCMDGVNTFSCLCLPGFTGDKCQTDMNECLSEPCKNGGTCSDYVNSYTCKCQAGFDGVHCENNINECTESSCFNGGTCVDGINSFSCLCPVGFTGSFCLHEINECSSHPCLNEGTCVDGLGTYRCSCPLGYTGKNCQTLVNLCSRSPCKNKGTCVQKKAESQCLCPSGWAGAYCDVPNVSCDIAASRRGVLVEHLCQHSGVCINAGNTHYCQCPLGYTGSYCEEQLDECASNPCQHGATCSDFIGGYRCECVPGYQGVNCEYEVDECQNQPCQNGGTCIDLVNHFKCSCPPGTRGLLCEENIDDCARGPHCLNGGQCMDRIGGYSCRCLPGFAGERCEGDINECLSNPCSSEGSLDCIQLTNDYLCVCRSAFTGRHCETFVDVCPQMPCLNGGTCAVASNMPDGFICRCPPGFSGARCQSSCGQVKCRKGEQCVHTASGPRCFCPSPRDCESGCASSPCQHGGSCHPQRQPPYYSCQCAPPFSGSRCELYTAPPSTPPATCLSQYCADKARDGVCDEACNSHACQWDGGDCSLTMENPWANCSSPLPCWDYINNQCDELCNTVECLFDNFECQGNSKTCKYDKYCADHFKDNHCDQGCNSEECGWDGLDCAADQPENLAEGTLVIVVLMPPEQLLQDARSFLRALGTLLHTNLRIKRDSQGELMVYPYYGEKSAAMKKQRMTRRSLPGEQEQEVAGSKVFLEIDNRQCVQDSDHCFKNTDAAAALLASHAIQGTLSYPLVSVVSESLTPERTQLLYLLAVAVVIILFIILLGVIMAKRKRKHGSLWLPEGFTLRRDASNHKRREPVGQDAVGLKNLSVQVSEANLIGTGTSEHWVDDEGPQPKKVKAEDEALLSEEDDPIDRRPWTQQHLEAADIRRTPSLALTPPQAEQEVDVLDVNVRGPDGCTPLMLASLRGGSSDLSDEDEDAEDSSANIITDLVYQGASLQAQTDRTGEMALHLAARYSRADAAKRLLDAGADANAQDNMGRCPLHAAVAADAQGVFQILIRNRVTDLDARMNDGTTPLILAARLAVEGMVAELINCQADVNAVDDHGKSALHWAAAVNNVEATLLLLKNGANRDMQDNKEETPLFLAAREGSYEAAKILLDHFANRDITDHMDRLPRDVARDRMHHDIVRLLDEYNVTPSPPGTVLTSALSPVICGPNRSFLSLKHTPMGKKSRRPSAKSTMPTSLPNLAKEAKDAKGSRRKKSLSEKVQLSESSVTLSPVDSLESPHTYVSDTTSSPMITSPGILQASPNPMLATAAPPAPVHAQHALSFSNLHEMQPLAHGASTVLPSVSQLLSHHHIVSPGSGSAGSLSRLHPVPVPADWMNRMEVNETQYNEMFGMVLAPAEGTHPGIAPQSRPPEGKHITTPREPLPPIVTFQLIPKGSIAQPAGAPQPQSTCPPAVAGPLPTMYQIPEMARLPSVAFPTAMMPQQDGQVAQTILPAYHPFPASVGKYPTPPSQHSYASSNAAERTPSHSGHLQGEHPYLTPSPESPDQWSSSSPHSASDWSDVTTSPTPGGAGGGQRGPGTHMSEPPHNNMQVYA

[6] = molecular target: Pro-neuregulin-1, membrane-bound isoform (Homo sapiens) (UniProt Q02297); assay: NRG1 binders on small-molecule microarrays, primary screen, psychiatric disease protein project, biochemical, small-molecule microarray, fluorescence 635/667 (AID 1075); settings: NRG1 binding, 635 nm fluorescence, higher = more signal;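 further: score combines 667 nm spot fluorescence with signal to noise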
Pro-neuregulin-1, membrane-bound isoform (Homo sapiens), sequence (Q02297 whole entry, looked up, the tested form may be a part, canonical isoform): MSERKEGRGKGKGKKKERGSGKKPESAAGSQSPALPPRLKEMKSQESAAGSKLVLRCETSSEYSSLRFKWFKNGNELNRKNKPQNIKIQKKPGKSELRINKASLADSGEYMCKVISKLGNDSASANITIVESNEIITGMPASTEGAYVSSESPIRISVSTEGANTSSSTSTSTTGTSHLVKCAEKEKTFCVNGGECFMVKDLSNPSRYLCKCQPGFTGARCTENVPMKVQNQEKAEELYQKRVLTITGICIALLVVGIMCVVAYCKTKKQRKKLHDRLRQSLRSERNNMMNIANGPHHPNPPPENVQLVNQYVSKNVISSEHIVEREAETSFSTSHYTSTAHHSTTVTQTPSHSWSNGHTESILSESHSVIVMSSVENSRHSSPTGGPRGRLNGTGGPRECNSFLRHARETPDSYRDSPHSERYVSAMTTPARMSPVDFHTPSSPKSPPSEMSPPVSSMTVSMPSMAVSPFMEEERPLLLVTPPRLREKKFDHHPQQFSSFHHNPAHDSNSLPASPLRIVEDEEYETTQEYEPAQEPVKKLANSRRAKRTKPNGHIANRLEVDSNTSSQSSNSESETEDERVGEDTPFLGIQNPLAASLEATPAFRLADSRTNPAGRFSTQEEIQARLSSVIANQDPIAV

[7] = tested on: Neuregulin-1 EGF-like domain; assay: binders of neuregulin-1 EGF-like domain, primary screen, biochemical, small-molecule microarray, 635 nm fluorescence (AID 1081); settings: small-molecule microarray binding, higher = more signal;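 further: binding of the protein to compounds printed on small-molecule microarray slides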
[8] = FRG1 promoter luciferase signal modulators, primary screen, FRG1 inhibition for FSHD, cell-based, C2C12 myotubes, firefly/Renilla luciferase, luminescence (AID 1084); settings: higher = more signal, called active from +8 up or from −8 down
[9] = binders of probe aFST on microarray, primary screen, stem cell growth factor project, biochemical, small-molecule microarray, fluorescence 635/667 (AID 1086); settings: higher = more signal;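 further: score merges 667 nm fluorescence with signal-to-noise of each printed compound spot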
[10] = binders of probe aHhip on microarray, primary screen, stem cell growth factor project, biochemical, small-molecule microarray, fluorescence 635/667 (AID 1087); settings: higher = more signal;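 further: score merges spot fluorescence at 667nm with spot signal to noise ratio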

| Compound | composite z-score [1] | composite z-score [2] | composite z-score [3] | composite z-score [4] | composite z-score [5] | composite z-score [6] | composite z-score [7] | z-score [8] | composite z-score [9] | composite z-score [10] |
| --- | --- | --- | --- | --- | --- | --- | --- | --- | --- | --- |
| COc1ccc([Si](C)(C)[C@H]2[C@H](CCO)O[C@@]3(C(=O)N(Cc4ccc(N5C(=O)COc6ccccc65)cc4)c4ccccc43)[C@@H]2C)cc1 | 0.0421 | -0.271 | -0.14 | -0.164 | -0.24 | 0.774 | 0.474 | -3.99 (inactive) | -0.148 | 0.0129 |
| CCCN1C(=O)[C@]2(CCS(=O)(=O)c3ccccc3)N=C(c3ccc(OCCCO)cc3)O[C@@H]2c2ccccc21 | 0.375 | -0.212 | -0.0027 | 0.572 | 0.58 | 1.28 | 1.27 | -0.775 (inactive) | 0.458 | -0.0645 |
| C=CC[C@]1(C(=O)N2CCCCC2)N=C(c2ccc(OCCCO)cc2)O[C@H]1c1ccccc1 | 1.08 | 0.785 | 0.0472 | 0.452 | 0.668 | 1.77 | 1.17 | -1.11 (inactive) | 1.63 | 1.27 |
| CC1CC/C=C\[C@H]2OC34C=CCN(c5ccc(Cl)cc5)C(=O)[C@H]3N(CCO)C(=O)[C@]4(C)C2C(=O)O1 (stereo not given in full) | 0.359 | 0.0741 | -0.12 | -0.472 | -0.749 | 0.93 | 0.842 | -0.39 (inactive) | -0.448 | -0.106 |
| CCCCC(O)C1C=CC2C(=O)N(c3ccccc3)C(=O)C2N1Nc1ccccc1F (stereo not given) | 1.12 | 0.0488 | 0.256 | 0.516 | 0.829 | 1.15 | 1.2 | 0.221 (inactive) | 1.75 | 0.953 |
| Cc1ccc(S[C@]2(C(=O)NCCN3CCOCC3)CC(=O)N(Cc3ccccc3)[C@@H]2c2ccc(CO)cc2I)cc1 | 1.09 | -0.883 | -0.0564 | -0.165 | -1.51 | 0.742 | 1.49 | -0.456 (inactive) | -0.39 | -0.0645 |
| CC(=O)NCCCC[C@@H]1NC(=O)[C@@H]2C[C@H](C(=O)NCCCCN(C)C)[C@H](c3cccc(OCCO)c3)N2C1=O | 0.123 | 0.537 | -0.108 | -0.107 | -0.569 | -0.283 | 1.12 | 3.26 (inactive) | 0.571 | -0.236 |
| C=C(/C(=C/C[C@@H](OC(C)=O)c1ccc(OCCO)cc1)c1cnc2ccccc2c1)C(C)C | -0.0854 | 0.769 | -0.073 | 0.164 | 0.205 | 0.213 | 0.946 | -1.06 (inactive) | 0.142 | -0.0645 |
